# Measured values as given in PubChem BioAssay.
# Activity calls are given as the source filed them.
# Assays:
# [1] = system: Plasmodium falciparum Sir2 (PF13_0152, Sir2A); test: Plasmodium falciparum Sir2A binding compounds – biochemical, small-molecule microarray, 635 nm fluorescence, primary screen (AID 1098); conditions: fluorescence 635 nm, higher = more signal;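 further: score merges spot fluorescence intensity with its signal-to-noise ratio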
# [2] = probe aDKK1 binding to arrayed compounds – biochemical, biotinylated probe, 635/667 nm fluorescence, primary screen (AID 1099); conditions: small-molecule microarray, higher = more signal;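 further: score merges 667nm spot fluorescence with signal to noise across triplicate slides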
# [3] = probe aCHRDL2 binding to arrayed compounds – biochemical, biotinylated probe, 635/667 nm fluorescence, primary screen (AID 1100); conditions: small-molecule microarray, higher = more signal
# [4] = change in splice reporter luminescence, either direction, cell-based, HEK293, spliceosome inhibition project, primary screen (AID 1101); conditions: HEK293 splicing luciferase reporter, 24 h, higher = more signal, called active from +8 up or from −8 down;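 further: HEK293 cells carrying a splicing-competent luciferase reporter gene; test concentration not given here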
# [5] = molecular target: Fibroblast growth factor 10 (Homo sapiens) (UniProt O15520); test: compounds binding fibroblast growth factor 10 – biochemical, small-molecule microarray, 635 nm fluorescence, primary screen (AID 1102); conditions: FGF10 binding, fluorescence 635 nm, higher = more signal
# Chain of Fibroblast growth factor 10 (Homo sapiens) (O15520 whole entry, looked up): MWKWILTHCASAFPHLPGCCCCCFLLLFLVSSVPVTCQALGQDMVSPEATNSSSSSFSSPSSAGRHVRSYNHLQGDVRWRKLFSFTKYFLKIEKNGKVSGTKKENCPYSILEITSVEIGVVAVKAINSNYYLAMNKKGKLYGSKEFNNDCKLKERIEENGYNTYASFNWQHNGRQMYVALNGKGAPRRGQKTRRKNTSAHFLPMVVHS
# [6] = system: glycogen synthase kinase-3 (GSK3A per assay name; protocol says GSK3B); test: compounds binding glycogen synthase kinase-3 – biochemical, small-molecule microarray, 635 nm fluorescence, GSK3A, primary screen (AID 1103); conditions: fluorescence 635 nm, higher = more signal; further: the record names both GSK3A and GSK3B
# [7] = molecular target: Epidermal growth factor receptor (Homo sapiens) (UniProt P00533); test: compounds binding epidermal growth factor receptor – biochemical, small-molecule microarray, 635 nm fluorescence, primary screen (AID 1104); conditions: EGFR binding, higher = more signal;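 further: score merges 667 nm emission intensity with spot signal to noise over triplicate slides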
# Chain of Epidermal growth factor receptor (Homo sapiens) (P00533 whole entry, looked up): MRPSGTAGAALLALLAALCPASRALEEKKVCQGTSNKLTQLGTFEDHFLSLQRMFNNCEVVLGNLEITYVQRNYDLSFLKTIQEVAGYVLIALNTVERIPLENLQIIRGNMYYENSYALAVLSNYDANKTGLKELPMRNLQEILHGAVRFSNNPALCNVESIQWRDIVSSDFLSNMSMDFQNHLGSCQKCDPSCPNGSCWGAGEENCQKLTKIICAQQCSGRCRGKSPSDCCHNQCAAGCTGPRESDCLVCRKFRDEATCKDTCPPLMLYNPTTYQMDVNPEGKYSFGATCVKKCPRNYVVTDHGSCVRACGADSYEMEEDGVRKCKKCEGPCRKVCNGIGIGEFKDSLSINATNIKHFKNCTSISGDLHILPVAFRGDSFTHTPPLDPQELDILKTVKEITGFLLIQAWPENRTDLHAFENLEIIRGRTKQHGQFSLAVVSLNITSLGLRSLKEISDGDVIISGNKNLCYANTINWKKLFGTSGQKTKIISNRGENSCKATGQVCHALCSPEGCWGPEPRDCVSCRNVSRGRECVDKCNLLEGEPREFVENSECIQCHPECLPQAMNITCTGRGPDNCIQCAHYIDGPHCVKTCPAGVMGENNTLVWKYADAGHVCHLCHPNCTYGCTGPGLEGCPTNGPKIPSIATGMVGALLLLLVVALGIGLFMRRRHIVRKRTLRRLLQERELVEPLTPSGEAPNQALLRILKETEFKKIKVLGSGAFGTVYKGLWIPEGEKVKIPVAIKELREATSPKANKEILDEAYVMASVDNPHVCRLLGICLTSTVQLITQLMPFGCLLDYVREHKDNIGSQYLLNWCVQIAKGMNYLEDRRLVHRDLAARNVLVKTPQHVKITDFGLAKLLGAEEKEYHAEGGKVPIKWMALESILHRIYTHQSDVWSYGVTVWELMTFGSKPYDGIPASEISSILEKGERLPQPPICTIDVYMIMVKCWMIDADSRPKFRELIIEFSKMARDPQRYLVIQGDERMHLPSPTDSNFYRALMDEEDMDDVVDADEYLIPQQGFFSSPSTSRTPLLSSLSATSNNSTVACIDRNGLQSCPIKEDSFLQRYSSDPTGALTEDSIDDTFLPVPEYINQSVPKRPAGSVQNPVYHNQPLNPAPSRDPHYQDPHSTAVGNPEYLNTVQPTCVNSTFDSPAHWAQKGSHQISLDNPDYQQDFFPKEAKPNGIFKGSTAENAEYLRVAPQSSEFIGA
# [8] = molecular target: Follistatin-related protein 3 (Homo sapiens) (UniProt O95633); test: compounds binding follistatin-related protein 3 – biochemical, small-molecule microarray, 635 nm fluorescence, primary screen (AID 1105); conditions: FSTL3 binding, higher = more signal;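 further: score merges emission near 667 nm and signal to noise per printed spot across three slides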
# Chain of Follistatin-related protein 3 (Homo sapiens) (O95633 whole entry, looked up): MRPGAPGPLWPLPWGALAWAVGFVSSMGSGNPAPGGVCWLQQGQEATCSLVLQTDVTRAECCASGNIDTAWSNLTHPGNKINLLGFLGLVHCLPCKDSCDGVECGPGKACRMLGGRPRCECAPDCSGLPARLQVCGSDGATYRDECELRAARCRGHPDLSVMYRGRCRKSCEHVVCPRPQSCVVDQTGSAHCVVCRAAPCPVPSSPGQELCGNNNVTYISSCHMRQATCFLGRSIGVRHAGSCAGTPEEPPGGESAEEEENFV
# [9] = molecular target: Dickkopf-related protein 1 (Homo sapiens) (UniProt O94907); test: small molecules binding DKK1 protein – biochemical, small-molecule microarray, 635 nm fluorescence scan, primary screen (AID 1106); conditions: higher = more signal;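 further: score merges emission near 667 nm with signal to noise over three replicate slides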
# Chain of Dickkopf-related protein 1 (Homo sapiens) (O94907 whole entry, looked up): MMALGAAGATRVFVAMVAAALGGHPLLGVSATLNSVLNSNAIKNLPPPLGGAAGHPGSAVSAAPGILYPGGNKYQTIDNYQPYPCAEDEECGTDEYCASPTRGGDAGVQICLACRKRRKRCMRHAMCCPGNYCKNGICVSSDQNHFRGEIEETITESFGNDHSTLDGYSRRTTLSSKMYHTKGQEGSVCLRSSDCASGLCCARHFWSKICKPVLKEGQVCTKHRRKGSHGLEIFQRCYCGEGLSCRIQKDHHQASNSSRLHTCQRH
# [10] = system: Inhibin beta A chain (activin A); test: small molecules binding activin A – biochemical, small-molecule microarray, 635 nm fluorescence scan, primary screen (AID 1107); conditions: INHBA, higher = more signal;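 further: mouse activin A protein probed at 4.33 µg/mL on printed slides; score merges bound-protein fluorescence near 667 nm with spot signal-to-noise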
# [11] = system: Human papillomavirus type 1a protein E7 (residues 44-93); test: small molecules binding HPV E7 44-93 – biochemical, small-molecule microarray, residues 44-93, 635 nm fluorescence, primary screen (AID 1108); conditions: fluorescence 635 nm, higher = more signal;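 further: E7 fragment applied at 1 µg/mL in TBST for 1 h at 4 C; score combines spot fluorescence with its signal to noise ratio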
# [12] = hepatitis C replication reporter changes, two-sided – Huh7 cells, luciferase reporter, HCV replication inhibitor project, primary screen (AID 1109); conditions: Huh7 HCV replicon luciferase reporter, 48 h; higher = more signal;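 further: huh7 hepatoma cells harbouring a luciferase neomycin HCV replicon reporter; luciferase luminescence as measure of HCV replicon replication; test concentration not given here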
# [13] = molecular target: Left-right determination factor 2 (Homo sapiens) (UniProt O00292); test: small molecules binding LEFTY2 protein – biochemical, small-molecule microarray, 635 nm fluorescence scan, primary screen (AID 1110); conditions: higher = more signal
# Chain of Left-right determination factor 2 (Homo sapiens) (O00292 whole entry, looked up): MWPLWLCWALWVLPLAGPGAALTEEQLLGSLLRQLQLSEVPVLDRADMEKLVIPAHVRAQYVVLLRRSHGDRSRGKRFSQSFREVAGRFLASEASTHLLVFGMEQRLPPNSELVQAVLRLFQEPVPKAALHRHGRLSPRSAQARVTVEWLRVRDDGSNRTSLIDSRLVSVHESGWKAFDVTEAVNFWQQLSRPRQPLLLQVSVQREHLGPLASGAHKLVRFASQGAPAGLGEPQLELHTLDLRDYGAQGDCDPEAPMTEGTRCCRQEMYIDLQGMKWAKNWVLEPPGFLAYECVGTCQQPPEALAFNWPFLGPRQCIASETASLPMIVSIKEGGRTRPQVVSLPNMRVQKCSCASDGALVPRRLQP
# [14] = molecular target: Calmodulin-1 (Homo sapiens) (UniProt P0DP23); test: small molecules binding calmodulin-1 with EGTA – biochemical, small-molecule microarray, Cy5-labelled CALM1, profiling panel (AID 1111); conditions: Cy5-CALM1 binding fluorescence, higher = more signal;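 further: labelled calmodulin applied in Tris saline Tween buffer holding calcium plus EGTA and DTT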
# [15] = molecular target: Calmodulin-1 (Homo sapiens) (UniProt P0DP23); test: small molecules binding Ca-loaded calmodulin-1 – biochemical, small-molecule microarray, Cy5-labelled CALM1, plus calcium, artefact control for SMM control-protein annotation, profiling panel (AID 1112); conditions: Cy5-CALM1 binding fluorescence, higher = more signal;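 further: score merges spot fluorescence with signal to noise from triplicate slides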
# [16] = probe aWnt5a binding to arrayed compounds – biochemical, biotinylated probe, 635/667 nm fluorescence, primary screen (AID 1113); conditions: small-molecule microarray, higher = more signal;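 further: score merges 667 nm fluorescence intensity with signal-to-noise per printed feature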
# [17] = probe aShh binding to arrayed compounds – biochemical, biotinylated probe, 635/667 nm fluorescence, primary screen (AID 1114); conditions: small-molecule microarray, higher = more signal;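 further: probe is biotin-labelled aShh protein from a stem cell growth factor screen; measures binding of labelled protein to compounds printed on the slide; score merges feature fluorescence at 667 nm with signal-to-noise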
# [18] = probe aNog binding to arrayed compounds – biochemical, biotinylated probe, 635/667 nm fluorescence, primary screen (AID 1115); conditions: small-molecule microarray, higher = more signal;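 further: probe is biotinylated aNog protein used at 0.15 µg/mL for 1 h at 4 C; z-score combines 667 nm fluorescence of each spot with its signal to noise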
# [19] = molecular target: Torsin-1A-interacting protein 1 (Homo sapiens) (UniProt Q5JTV8); test: compound microarray binding of lysate hLAP1 – cell lysate, small-molecule microarray, COS7 lysate, 635/667 nm fluorescence, primary screen (AID 1116); conditions: 635 nm fluorescence, higher = more signal
# Chain of Torsin-1A-interacting protein 1 (Homo sapiens) (Q5JTV8 whole entry, looked up): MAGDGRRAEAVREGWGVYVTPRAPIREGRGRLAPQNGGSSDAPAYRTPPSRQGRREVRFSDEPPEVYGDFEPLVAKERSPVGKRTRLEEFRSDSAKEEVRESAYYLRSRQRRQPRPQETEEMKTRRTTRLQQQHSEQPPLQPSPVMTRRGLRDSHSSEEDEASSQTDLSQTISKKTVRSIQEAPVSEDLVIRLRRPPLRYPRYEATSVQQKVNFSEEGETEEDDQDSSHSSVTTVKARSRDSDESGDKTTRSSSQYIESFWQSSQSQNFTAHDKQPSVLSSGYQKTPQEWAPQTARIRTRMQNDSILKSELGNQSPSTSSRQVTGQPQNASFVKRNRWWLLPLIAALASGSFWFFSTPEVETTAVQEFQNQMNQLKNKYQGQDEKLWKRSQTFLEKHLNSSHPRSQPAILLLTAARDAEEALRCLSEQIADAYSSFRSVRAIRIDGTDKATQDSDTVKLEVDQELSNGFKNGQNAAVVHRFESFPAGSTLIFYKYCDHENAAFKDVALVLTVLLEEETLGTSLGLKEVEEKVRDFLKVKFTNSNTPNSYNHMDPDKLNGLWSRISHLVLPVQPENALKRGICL
# [20] = molecular target: Alpha-bungarotoxin (Bungarus multicinctus) (UniProt P60615); test: compounds binding labelled alpha-BTX control protein – biochemical, small-molecule microarray, Alexa647 label, 635/667 nm fluorescence, artefact control for SMM control protein annotation, profiling panel (AID 1117); conditions: alpha-BTX-A647 binding fluorescence, higher = more signal
# Chain of Alpha-bungarotoxin (Bungarus multicinctus) (P60615 whole entry, looked up): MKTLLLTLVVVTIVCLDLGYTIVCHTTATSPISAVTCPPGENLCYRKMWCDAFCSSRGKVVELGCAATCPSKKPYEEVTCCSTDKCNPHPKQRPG
smiles,measurement,setting,value
NC(=O)[C@H]1[C@@H]2C(=O)O[C@@H](c3ccccc3)[C@@H](c3ccccc3)N2[C@@H](c2ccc(O)cc2)[C@]12C(=O)Nc1ccc(C#CC3(O)CCCCCC3)cc12,composite z-score,[1],1.37
same,composite z-score,[2],0.156
same,composite z-score,[3],0.0715
same,z-score,[4],-1.32 (inactive)
same,composite z-score,[5],1.36
same,composite z-score,[6],1.31
same,composite z-score,[7],0.53
same,composite z-score,[8],1.42
same,composite z-score,[9],0.573
same,composite z-score,[10],0.593
same,composite z-score,[11],1.45
same,z-score,[12],-2.61
same,composite z-score,[13],0.6
same,composite z-score,[14],0.861
same,composite z-score,[15],-0.227
same,composite z-score,[16],-0.12
same,composite z-score,[17],0.534
same,composite z-score,[18],-0.327
same,composite z-score,[19],1.49
same,composite z-score,[20],1.49
C[C@]12C(=O)N(CCCCCO)[C@@H]3C(=O)N(c4ccc(Cl)cc4)CC=CC31O[C@@H]1/C=C\CCCOC(=O)C12 (stereo not given in full),composite z-score,[1],0.677
same,composite z-score,[2],-0.131
same,composite z-score,[3],0.557
same,z-score,[4],-0.0628 (inactive)
same,composite z-score,[5],-1.21
same,composite z-score,[6],-1.82
same,composite z-score,[7],-1.22
same,composite z-score,[8],-0.934
same,composite z-score,[9],-1.19
same,composite z-score,[10],-0.0839
same,composite z-score,[11],-1.86
same,z-score,[12],-0.381
same,composite z-score,[13],-1.95
same,composite z-score,[14],-0.811
same,composite z-score,[15],1.22
same,composite z-score,[16],-0.23
same,composite z-score,[17],-0.138
same,composite z-score,[18],-0.125
same,composite z-score,[19],-0.579
same,composite z-score,[20],-0.797
Cc1ccc(F)cc1S(=O)(=O)N[C@@H]1CCN(C(=O)c2ccc(OC(C)C)cc2)C1,composite z-score,[1],0.416
same,composite z-score,[2],-0.274
same,composite z-score,[3],-0.734
same,z-score,[4],-0.0035 (inactive)
same,composite z-score,[5],0.969
same,composite z-score,[6],1
same,composite z-score,[7],0.5
same,composite z-score,[8],1.34
same,composite z-score,[9],0.463
same,composite z-score,[10],0.0062
same,composite z-score,[11],0.801
same,z-score,[12],-0.0287
same,composite z-score,[13],1.08
same,composite z-score,[14],0.237
same,composite z-score,[15],-0.603
same,composite z-score,[16],-0.032
same,composite z-score,[17],0.0121
same,composite z-score,[18],-0.425
same,composite z-score,[19],0.521
same,composite z-score,[20],0.247
CC1CC/C=C\[C@H]2OC34C=CCN(Cc5ccccc5)C(=O)[C@H]3N(CCO)C(=O)[C@@H]4C2C(=O)O1 (stereo not given in full),composite z-score,[1],1.59
same,composite z-score,[2],-0.0038
same,composite z-score,[3],0.681
same,z-score,[4],0.229 (inactive)
same,composite z-score,[5],0.237
same,composite z-score,[6],-0.252
same,composite z-score,[7],-1.11
same,composite z-score,[8],-1.07
same,composite z-score,[9],-0.798
same,composite z-score,[10],1.23
same,composite z-score,[11],0.442
same,z-score,[12],-0.0892
same,composite z-score,[13],-0.51
same,composite z-score,[14],-0.556
same,composite z-score,[15],0.0116
same,composite z-score,[16],0.0597
same,composite z-score,[17],-0.0035
same,composite z-score,[18],0.0169
same,composite z-score,[19],1.62
same,composite z-score,[20],-0.4
CC(C)C[C@@H]1NC(=O)[C@@H]2C[C@H](C(=O)NCc3ccc(F)cc3)[C@H](c3ccc(O)cc3)N2C1=O,composite z-score,[1],1.03
same,composite z-score,[2],0.0289
same,composite z-score,[3],-0.0756
same,z-score,[4],-0.295 (inactive)
same,composite z-score,[5],0.807
same,composite z-score,[6],0.819
same,composite z-score,[7],0.116
same,composite z-score,[8],0.111
same,composite z-score,[9],0.284
same,composite z-score,[10],-0.445
same,composite z-score,[11],1.11
same,z-score,[12],-0.738
same,composite z-score,[13],0.1
same,composite z-score,[14],1.35
same,composite z-score,[15],-0.166
same,composite z-score,[16],-0.147
same,composite z-score,[17],0.191
same,composite z-score,[18],-0.319
same,composite z-score,[19],1.03
same,composite z-score,[20],0.896
CCCCCCC#C[Si](O[C@H](c1ccccc1)c1cn(Cc2cccc(Cl)c2)nn1)(C(C)C)C(C)C,composite z-score,[1],1.11
same,composite z-score,[2],-0.166
same,composite z-score,[3],-0.287
same,z-score,[4],-0.577 (inactive)
same,composite z-score,[5],0.155
same,composite z-score,[6],0.57
same,composite z-score,[7],0.269
same,composite z-score,[8],0.309
same,composite z-score,[9],0.0628
same,composite z-score,[10],0.308
same,composite z-score,[11],0.564
same,z-score,[12],-0.775
same,composite z-score,[13],0.198
same,composite z-score,[14],-0.0008
same,composite z-score,[15],-0.159
same,composite z-score,[16],-0.124
same,composite z-score,[17],-0.0035
same,composite z-score,[18],-0.118
same,composite z-score,[19],0.343
same,composite z-score,[20],-0.0766
COc1ccc([Si](C)(C)[C@H]2[C@H](CCn3cc(CCO)nn3)O[C@@]3(C(=O)N(Cc4cccc(N5C(=O)c6cccc7cccc5c67)c4)c4ccccc43)[C@@H]2C)cc1,composite z-score,[1],1.23
same,composite z-score,[2],-0.0314
same,composite z-score,[3],-0.567
same,z-score,[4],-1.61 (inactive)
same,composite z-score,[5],1.27
same,composite z-score,[6],0.719
same,composite z-score,[7],0.268
same,composite z-score,[8],0.81
same,composite z-score,[9],0.848
same,composite z-score,[10],-0.427
same,composite z-score,[11],1.1
same,z-score,[12],-5.14
same,composite z-score,[13],0.464
same,composite z-score,[14],0.35
same,composite z-score,[15],0.241
same,composite z-score,[16],-0.136
same,composite z-score,[17],0.131
same,composite z-score,[18],1.01
same,composite z-score,[19],1.46
same,composite z-score,[20],1.07
COC(=O)[C@@]1(Cc2ccc(OC)cc2)[C@H]2c3cc(C(=O)N4CCCC4)n(CCF)c3C[C@H]2CN1C(=O)c1ccccc1,composite z-score,[1],1.05
same,composite z-score,[2],2.71
same,composite z-score,[3],1.56
same,z-score,[4],-2.55 (inactive)
same,composite z-score,[5],1.35
same,composite z-score,[6],0.383
same,composite z-score,[7],1.46
same,composite z-score,[8],0.942
same,composite z-score,[9],-0.226
same,composite z-score,[10],0.823
same,composite z-score,[11],0.632
same,z-score,[12],-1.27
same,composite z-score,[13],-0.191
same,composite z-score,[14],2.03
same,composite z-score,[15],0.77
same,composite z-score,[16],1.34
same,composite z-score,[17],2.55
same,composite z-score,[18],3.06
same,composite z-score,[19],1.19
same,composite z-score,[20],1.04
